According to PubChem BioAssay (EPA / NIEHS):
Results filed as inconclusive are left out. Calls of active or inactive are those of the source. How the source made its calls: active means hit-call score of the fitted dose curve at least 0.9, where 1 is the maximum; inconclusive means response in the unintended direction; inactive means score below 0.9.

Key:
[1] = biological target: rat Catechol-O-Methyl Transferase (COMT), Comt (gene 24267) (UniProt P22734); experiment: NVS_ENZ_rCOMT: NovaScreen (NVS) Enzymatic Assay for rat Catechol-O-Methyl Transferase (COMT) (AID 2283235)
Method in brief: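 Cell-free enzyme activity with protein extracted from rat dorsal striatum, measured by HPLC with absorbance detection. Compounds screened at 25 uM in duplicate; actives then run in concentration-response up to 50 uM, loss of signal versus DMSO.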

[2] = biological target: rat Constitutive Nitric Oxide Synthase (CNOS), Nos1 (gene 24598) (UniProt P29476); experiment: NVS_ENZ_rCNOS: NovaScreen (NVS) Enzymatic Assay for rat Constitutive Nitric Oxide Synthase (CNOS) (AID 2283236)
Method in brief: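 Enzyme activity in rat brain membrane preparation, read 1 h after dosing by filter-based radiometric scintillation counting. Primary screen in duplicate at 25 uM; actives (e.g., ≥30% inhibition) then run in concentration-response up to 50 uM.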

[3] = biological target: sheep Cyclooxygenase-1 (Cox1), PTGS1 (gene 443551) (UniProt P05979); experiment: NVS_ENZ_oCOX1: NovaScreen (NVS) Enzymatic Assay for sheep Cyclooxygenase-1 (Cox1) (AID 2283239);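 further: actives reduce cyclooxygenase activity so potencies are for inhibitors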
Method in brief: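 Absorbance read-out of cyclooxygenase activity in a cell-free preparation from sheep seminal vesicles, taken 0.66 hour after dosing. Initial testing was in duplicate at 25 uM, and confirmatory testing was run in concentration series.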

[4] = biological target: human Vascular Endothelial Growth Factor Receptor 3 (VEGFR3), FLT4 (gene 2324) (UniProt P35916); experiment: NVS_ENZ_hVEGFR3: NovaScreen (NVS) Enzymatic Assay for human Vascular Endothelial Growth Factor Receptor 3 (VEGFR3) (AID 2283229)
Method in brief: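 Cell-free recombinant VEGFR3 kinase reaction with fluorescent substrate, read 1 h after dosing by electrophoretic mobility shift separation of substrate and product. Single-concentration duplicate screen at 25 uM, then concentration-response up to 50 uM; loss of activity versus DMSO.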

[5] = biological target: rabbit Imidazoline 2 Central (I2C), CKB (gene 100009085) (UniProt P00567); experiment: NVS_ENZ_rabI2C: NovaScreen (NVS) Enzymatic Assay for rabbit Imidazoline 2 Central (I2C) (AID 2283228)
Method in brief: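 Rabbit brain membranes, cell-free; readout by filter-based scintillation counting 1.5 hours after dosing, loss of signal vs DMSO. Initial duplicate test at 25 uM, then concentration-response with 50 uM top concentration.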

[6] = biological target: human Serotonin, 5-Hydroxytryptamine Receptor 5A (5HT5A), HTR5A (gene 3361) (UniProt P47898); experiment: NVS_GPCR_h5HT5A: NovaScreen (NVS) G Protein-Coupled Receptor Assay for human Serotonin, 5-Hydroxytryptamine Receptor 5A (5HT5A) (AID 2283251)
Method in brief: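 Cell-free radioligand displacement binding on HEK293-derived membrane protein, 1 h incubation, filter-based scintillation counting. Primary screen in duplicate at 25 uM, actives followed in concentration series; loss of signal fitted versus DMSO.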

[7] = biological target: guinea pig Opioid, Kappa 1 Receptor (OpiateK), OPRK1 (gene 100135587) (UniProt P41144); experiment: NVS_GPCR_gOpiateK: NovaScreen (NVS) G Protein-Coupled Receptor Assay for guinea pig Opioid, Kappa 1 Receptor (OpiateK) (AID 2283252);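 further: radioligand displacement from kappa opioid receptor in guinea pig cerebellar membranes; active means reduced radioligand binding relative to DMSO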
Method in brief: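 Guinea pig cerebellar membranes, radioligand displacement with filter-based scintillation counting, 2 h after dosing. Primary screen single concentration 25 uM in duplicate; actives retested in concentration series; loss of binding fitted versus DMSO.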

[8] = tested on: guinea pig Muscarinic, Peripheral (Mperiperal) Receptor, Non-selective Binding, gene 100379235; experiment: NVS_GPCR_gMPeripheral_NonSelective: NovaScreen (NVS) G Protein-Coupled Receptor Assay for guinea pig Muscarinic, Peripheral (Mperiperal) Receptor, Non-selective Binding (AID 2283250)
Method in brief: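 Guinea pig bladder membranes, radioligand binding read 1 h after dosing by filter scintillation counting; loss of signal vs DMSO. Primary duplicate screen at 25 uM, then concentration-response up to 50 uM.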

[9] = tested on: guinea pig Leukotriene B4 Receptor (LTB4), gene 100379538; experiment: NVS_GPCR_gLTB4: NovaScreen (NVS) G Protein-Coupled Receptor Assay for guinea pig Leukotriene B4 Receptor (LTB4) (AID 2283247)
Method in brief: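 Radioligand displacement on guinea pig spleen membranes, filter-based scintillation counting 2 h after dosing. Primary duplicate single point at 25 uM; hits over threshold (e.g. 30% inhibition) run in concentration-response up to 50 uM, DMSO baseline.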

[10] = biological target: human Serotonin, 5-Hydroxytryptamine Receptor 2A (5HT2A), HTR2A (gene 3356) (UniProt P28223); experiment: NVS_GPCR_h5HT2A: NovaScreen (NVS) G Protein-Coupled Receptor Assay for human Serotonin, 5-Hydroxytryptamine Receptor 2A (5HT2A) (AID 2283249)
Method in brief: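 Human cortex membranes, cell-free radioligand binding; filter-based scintillation read 1.5 h after dosing. Duplicate screen at 25 uM first; displacement of specific binding (loss of signal) versus DMSO.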

[11] = biological target: Adenosine receptor A1 (Bos taurus) (UniProt P28190); experiment: NVS_GPCR_bAdoR_NonSelective: NovaScreen (NVS) G Protein-Coupled Receptor Assay for bovine Adenosine Receptor (AdoR), Non-selective Binding (AID 2283244)
Method in brief: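 Bovine striatal membranes, radioligand displacement binding, 1 h after dosing, filter-based scintillation counting. Screened in duplicate at 25 uM, then concentration-response up to 50 uM; loss of specific binding relative to DMSO.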

[12] = tested on: bovine Histamine 1 Receptor (H1), gene 281231; experiment: NVS_GPCR_bH1: NovaScreen (NVS) G Protein-Coupled Receptor Assay for bovine Histamine 1 Receptor (H1) (AID 2283246)
Method in brief: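 Radioligand displacement on bovine cerebellar membranes, 1 h after dosing, filter-based scintillation read-out; loss of signal vs DMSO. Duplicate single-concentration screen at 25 uM, then concentration-response up to 50 uM for hits.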

[13] = biological target: bovine Dopamine Receptor (DR), Non-selective Binding, DRD1 (gene 281125) (UniProt Q95136); experiment: NVS_GPCR_bDR_NonSelective: NovaScreen (NVS) G Protein-Coupled Receptor Assay for bovine Dopamine Receptor (DR), Non-selective Binding (AID 2283241)
Method in brief: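 Bovine striatal membranes; radioligand displacement read by filtration and scintillation counting 1 h after dosing, loss of signal vs DMSO. Screened in duplicate at 25 uM, then concentration-response for hits.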

[14] = biological target: human Serotonin, 5-Hydroxytryptamine Receptor 6 (5HT6), HTR6 (gene 3362) (UniProt P50406); experiment: NVS_GPCR_h5HT6: NovaScreen (NVS) G Protein-Coupled Receptor Assay for human Serotonin, 5-Hydroxytryptamine Receptor 6 (5HT6) (AID 2283253)
Method in brief: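 Radioligand binding to 5HT6 in HEK293-derived membranes, cell-free, 1 h after dosing; bound ligand measured by filter-based scintillation counting. Primary screen in duplicate at 25 uM; actives retested in concentration series.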

[15] = tested on: bovine Angiotensin II Receptor Type 2 (AT2), gene 407157; experiment: NVS_GPCR_bAT2: NovaScreen (NVS) G Protein-Coupled Receptor Assay for bovine Angiotensin II Receptor Type 2 (AT2) (AID 2283240)
Method in brief: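 Radioligand displacement on bovine cerebellar membranes, 1 hour incubation, filter-based scintillation counting; loss of signal vs DMSO. Duplicate single-point screen at 25 uM, then concentration-response to 50 uM maximum.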

Sequence of sheep Cyclooxygenase-1 (Cox1), PTGS1 (gene 443551) (P05979 whole entry, looked up): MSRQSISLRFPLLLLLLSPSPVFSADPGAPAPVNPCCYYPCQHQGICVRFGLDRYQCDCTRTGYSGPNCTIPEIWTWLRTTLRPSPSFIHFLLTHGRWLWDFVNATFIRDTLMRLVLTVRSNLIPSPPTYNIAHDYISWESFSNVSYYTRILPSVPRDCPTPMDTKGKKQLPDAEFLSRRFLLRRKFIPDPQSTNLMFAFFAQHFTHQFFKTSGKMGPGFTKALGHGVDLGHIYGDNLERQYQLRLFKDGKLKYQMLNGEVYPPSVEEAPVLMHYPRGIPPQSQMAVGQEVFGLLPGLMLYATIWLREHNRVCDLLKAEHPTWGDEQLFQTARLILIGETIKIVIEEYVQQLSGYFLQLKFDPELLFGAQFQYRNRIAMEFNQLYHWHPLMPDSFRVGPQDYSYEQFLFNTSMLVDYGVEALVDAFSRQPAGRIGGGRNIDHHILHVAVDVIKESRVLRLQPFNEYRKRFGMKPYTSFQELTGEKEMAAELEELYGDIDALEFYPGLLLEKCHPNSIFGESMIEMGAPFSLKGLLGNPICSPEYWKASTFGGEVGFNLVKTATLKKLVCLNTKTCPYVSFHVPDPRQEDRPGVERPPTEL
Sequence of human Serotonin, 5-Hydroxytryptamine Receptor 2A (5HT2A), HTR2A (gene 3356) (P28223 whole entry, looked up): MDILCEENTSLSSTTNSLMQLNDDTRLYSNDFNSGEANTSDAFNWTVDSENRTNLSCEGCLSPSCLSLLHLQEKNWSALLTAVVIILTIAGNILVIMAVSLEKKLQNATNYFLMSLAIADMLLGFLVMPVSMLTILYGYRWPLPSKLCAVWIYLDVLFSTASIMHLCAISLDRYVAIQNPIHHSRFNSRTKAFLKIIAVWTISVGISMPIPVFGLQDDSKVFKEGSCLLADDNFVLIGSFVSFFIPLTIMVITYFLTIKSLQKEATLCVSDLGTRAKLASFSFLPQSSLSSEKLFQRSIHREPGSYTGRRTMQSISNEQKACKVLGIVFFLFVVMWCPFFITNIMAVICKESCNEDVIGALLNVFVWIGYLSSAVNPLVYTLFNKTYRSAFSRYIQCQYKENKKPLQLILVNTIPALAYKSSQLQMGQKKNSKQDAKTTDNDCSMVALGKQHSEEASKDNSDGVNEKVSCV
Sequence of human Serotonin, 5-Hydroxytryptamine Receptor 5A (5HT5A), HTR5A (gene 3361) (P47898 whole entry, looked up): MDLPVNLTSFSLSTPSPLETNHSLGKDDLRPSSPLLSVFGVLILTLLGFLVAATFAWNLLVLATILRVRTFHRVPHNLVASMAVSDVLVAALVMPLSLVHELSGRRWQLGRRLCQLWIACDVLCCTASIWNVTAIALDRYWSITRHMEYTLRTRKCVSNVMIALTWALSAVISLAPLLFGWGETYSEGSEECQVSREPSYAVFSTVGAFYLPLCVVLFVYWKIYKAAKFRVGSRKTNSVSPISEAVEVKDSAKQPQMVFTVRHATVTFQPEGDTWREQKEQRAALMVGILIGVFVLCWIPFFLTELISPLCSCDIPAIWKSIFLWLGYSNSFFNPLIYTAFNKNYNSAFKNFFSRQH
Sequence of guinea pig Opioid, Kappa 1 Receptor (OpiateK), OPRK1 (gene 100135587) (P41144 whole entry, looked up): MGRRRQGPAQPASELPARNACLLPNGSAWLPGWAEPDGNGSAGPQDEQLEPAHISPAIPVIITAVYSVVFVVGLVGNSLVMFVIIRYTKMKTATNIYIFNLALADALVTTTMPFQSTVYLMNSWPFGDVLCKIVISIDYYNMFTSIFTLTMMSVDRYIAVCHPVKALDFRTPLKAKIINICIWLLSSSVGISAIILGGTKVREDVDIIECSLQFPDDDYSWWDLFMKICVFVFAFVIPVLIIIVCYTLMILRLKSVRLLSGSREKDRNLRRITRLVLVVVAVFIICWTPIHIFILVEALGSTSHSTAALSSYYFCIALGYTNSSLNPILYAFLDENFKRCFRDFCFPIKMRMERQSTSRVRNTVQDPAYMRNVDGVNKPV
Sequence of rat Constitutive Nitric Oxide Synthase (CNOS), Nos1 (gene 24598) (P29476 whole entry, looked up): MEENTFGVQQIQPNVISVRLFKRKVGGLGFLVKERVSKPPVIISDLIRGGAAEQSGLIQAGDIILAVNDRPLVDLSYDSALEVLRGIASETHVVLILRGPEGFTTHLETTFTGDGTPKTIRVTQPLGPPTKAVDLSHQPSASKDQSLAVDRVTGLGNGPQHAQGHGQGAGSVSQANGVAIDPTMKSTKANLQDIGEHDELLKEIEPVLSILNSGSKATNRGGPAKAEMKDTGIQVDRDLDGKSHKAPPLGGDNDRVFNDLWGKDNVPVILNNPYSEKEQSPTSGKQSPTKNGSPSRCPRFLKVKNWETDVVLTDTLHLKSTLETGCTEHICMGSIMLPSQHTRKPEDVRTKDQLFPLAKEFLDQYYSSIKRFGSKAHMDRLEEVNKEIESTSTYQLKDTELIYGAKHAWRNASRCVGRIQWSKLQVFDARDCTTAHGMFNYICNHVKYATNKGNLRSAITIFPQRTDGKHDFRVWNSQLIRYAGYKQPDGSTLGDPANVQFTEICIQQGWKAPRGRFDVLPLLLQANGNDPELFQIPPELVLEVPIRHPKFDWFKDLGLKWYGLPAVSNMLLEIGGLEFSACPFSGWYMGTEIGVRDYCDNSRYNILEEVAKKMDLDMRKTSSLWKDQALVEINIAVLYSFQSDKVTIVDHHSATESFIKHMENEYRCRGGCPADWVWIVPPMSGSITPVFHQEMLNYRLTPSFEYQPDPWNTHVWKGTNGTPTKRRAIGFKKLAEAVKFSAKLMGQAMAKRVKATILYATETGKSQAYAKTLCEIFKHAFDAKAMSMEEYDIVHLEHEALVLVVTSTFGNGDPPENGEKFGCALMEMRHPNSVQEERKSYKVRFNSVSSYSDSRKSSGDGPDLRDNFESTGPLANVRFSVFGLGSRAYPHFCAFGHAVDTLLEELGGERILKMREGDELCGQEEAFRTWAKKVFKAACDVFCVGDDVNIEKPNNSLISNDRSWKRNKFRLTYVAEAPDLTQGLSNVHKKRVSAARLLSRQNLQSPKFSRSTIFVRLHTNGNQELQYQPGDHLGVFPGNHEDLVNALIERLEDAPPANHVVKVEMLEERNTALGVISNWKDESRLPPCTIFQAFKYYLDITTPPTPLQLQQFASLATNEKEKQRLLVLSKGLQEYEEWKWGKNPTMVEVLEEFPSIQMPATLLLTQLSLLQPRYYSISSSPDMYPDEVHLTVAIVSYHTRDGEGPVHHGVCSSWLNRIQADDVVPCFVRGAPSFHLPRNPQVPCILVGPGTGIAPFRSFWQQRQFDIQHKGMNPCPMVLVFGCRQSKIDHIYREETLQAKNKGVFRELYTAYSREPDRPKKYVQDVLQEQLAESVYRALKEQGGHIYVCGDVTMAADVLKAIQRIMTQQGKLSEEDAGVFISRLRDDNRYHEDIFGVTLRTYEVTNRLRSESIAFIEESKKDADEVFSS
Sequence of rabbit Imidazoline 2 Central (I2C), CKB (gene 100009085) (P00567 whole entry, looked up): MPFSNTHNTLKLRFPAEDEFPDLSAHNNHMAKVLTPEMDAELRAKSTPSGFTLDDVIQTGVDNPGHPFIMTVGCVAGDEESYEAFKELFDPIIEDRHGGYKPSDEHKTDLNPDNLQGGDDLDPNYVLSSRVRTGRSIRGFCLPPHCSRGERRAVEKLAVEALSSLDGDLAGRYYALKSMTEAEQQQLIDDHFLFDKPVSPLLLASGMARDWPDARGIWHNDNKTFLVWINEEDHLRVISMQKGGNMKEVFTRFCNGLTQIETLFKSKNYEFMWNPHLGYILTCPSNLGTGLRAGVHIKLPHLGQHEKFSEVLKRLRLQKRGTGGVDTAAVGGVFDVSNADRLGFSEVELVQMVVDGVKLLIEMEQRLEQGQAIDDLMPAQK
Sequence of Adenosine receptor A1 (Bos taurus) (P28190 whole entry, looked up): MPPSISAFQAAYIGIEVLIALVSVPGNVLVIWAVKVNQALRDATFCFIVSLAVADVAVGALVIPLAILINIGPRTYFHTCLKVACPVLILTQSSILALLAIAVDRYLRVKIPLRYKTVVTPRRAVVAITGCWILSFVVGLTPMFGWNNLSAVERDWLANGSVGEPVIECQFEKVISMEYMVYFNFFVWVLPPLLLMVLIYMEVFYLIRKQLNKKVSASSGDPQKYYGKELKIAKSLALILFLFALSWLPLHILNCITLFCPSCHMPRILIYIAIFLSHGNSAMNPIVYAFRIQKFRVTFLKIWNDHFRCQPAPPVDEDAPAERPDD
Sequence of rat Catechol-O-Methyl Transferase (COMT), Comt (gene 24267) (P22734 whole entry, looked up): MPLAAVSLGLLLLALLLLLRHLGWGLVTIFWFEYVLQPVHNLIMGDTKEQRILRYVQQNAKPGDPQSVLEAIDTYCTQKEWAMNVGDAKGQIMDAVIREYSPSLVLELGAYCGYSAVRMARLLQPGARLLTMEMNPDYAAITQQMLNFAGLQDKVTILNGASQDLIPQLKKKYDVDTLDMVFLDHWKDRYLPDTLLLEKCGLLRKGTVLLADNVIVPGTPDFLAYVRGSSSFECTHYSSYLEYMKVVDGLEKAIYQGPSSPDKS
Sequence of human Serotonin, 5-Hydroxytryptamine Receptor 6 (5HT6), HTR6 (gene 3362) (P50406 whole entry, looked up): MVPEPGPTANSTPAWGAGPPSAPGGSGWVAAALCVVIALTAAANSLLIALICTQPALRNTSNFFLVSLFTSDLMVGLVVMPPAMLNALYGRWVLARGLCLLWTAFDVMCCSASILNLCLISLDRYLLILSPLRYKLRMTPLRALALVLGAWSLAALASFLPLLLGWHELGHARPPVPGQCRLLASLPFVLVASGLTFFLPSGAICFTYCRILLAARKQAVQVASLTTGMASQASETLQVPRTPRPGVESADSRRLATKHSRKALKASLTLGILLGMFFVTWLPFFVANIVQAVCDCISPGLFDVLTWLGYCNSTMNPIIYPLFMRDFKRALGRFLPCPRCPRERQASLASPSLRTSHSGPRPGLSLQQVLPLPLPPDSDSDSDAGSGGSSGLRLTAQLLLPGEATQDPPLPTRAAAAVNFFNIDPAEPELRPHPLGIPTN

With `O=C1c2c(O)cccc2Cc2cccc(O)c21` the AC50 [1] was 12.1 µM (active), the AC50 [2] was 5.47 µM (active) and the AC50 [3] was 3.2 µM (active).

For `CCCCCCCCCCCCCCCCO`, the AC50 [4] was 46.6 µM (active).

`O=C(O)c1[nH]n(-c2ccc(S(=O)(=O)O)cc2)c(=O)c1N=Nc1ccc(S(=O)(=O)O)cc1` was tested, and the outcome [5] was “inactive”, the outcome [4] was “inactive” and the AC50 [2] was 9.33 µM (active). For the same compound, the outcome [6] was “inactive” and the AC50 [7] was 43.3 µM (active).

`CC(=O)OCC(COC(C)=O)OC(C)=O` was tested, and the outcome [1] was “inactive”.

With `Nc1nc(=S)c2[nH]cnc2[nH]1` the AC50 [5] was 20.7 µM (active) and the AC50 [3] was 2.25 µM (active).

In the case of `CCc1nc(N)nc(N)c1-c1ccc(Cl)cc1`, the AC50 [5] is reported as 2.83 µM (active), the outcome [8] is reported as “inactive” and the outcome [6] is reported as “inactive”.

With `CC(C)(O)c1ccc(CNC(=O)c2cccnc2Oc2ccc(F)cc2)cc1` the outcome [5] was “inactive”, the AC50 [9] was 4.68 µM (active) and the outcome [10] was “inactive”. The outcome [7] was “inactive”.

`CCC(C)N(C)C(=O)c1cc2ccccc2c(-c2ccccc2Cl)n1` (centres undefined) was tested, and the outcome [2] was “inactive”, the outcome [10] was “inactive” and the AC50 [6] was 15.9 µM (active). For the same compound, the AC50 [7] was 1.91 µM (active).

In the case of `C#CC(O)C(CC)CCCC` (centres undefined), the outcome [3] is reported as “inactive” and the AC50 [9] is reported as 2.8 µM (active).

For `Oc1ccc(O)cc1`, the outcome [3] was “inactive”.

In the case of `CCCC[C@H]1CN(CC2CCOCC2)C(=O)OC12CCN(C1(C)CCN(C(=O)c3c(C)ncnc3C)CC1)CC2`, the AC50 [8] is reported as 3.04 µM (active).

`Cc1cc(SC2=C(O)C[C@@](CCc3ccc(N)cc3)(C(C)C)OC2=O)c(C(C)(C)C)cc1CO` was tested, and the outcome [11] was “inactive”.

With `CC(=O)O[C@]1(C(C)=O)CC[C@H]2[C@@H]3C=C(Cl)C4=CC(=O)[C@@H]5C[C@@H]5[C@]4(C)[C@H]3CC[C@@]21C` the outcome [6] was “inactive”.

In the case of `CO[C@@H]1COCC[C@@H]1N[C@@H]1CC[C@@](C(=O)N2CCc3ncc(C(F)(F)F)cc3C2)(C(C)C)C1`, the outcome [12] is reported as “inactive”.

With `O=C1OC(c2ccc(O)cc2)(c2ccc(O)cc2)c2ccccc21` the AC50 [7] was 4.09 µM (active).

`C=CCc1ccc(OC)c(OC)c1` was tested, and the outcome [10] was “inactive”.

In the case of `Cc1cc(Cc2ccc(N)c(C)c2)ccc1N`, the outcome [6] is reported as “inactive”.

With `O=Cc1ccccc1C=O` the outcome [9] was “inactive” and the AC50 [7] was 9.81 µM (active).

In the case of `O=C(O)CN(CC(=O)O)CC(=O)O`, the outcome [11] is reported as “inactive”.

For `O=C(N[C@@H](c1ccccc1)[C@@H]1CCCCN1)c1cccc(C(F)(F)F)c1Cl`, the AC50 [13] was 25 µM (active), the AC50 [10] was 25 µM (active) and the outcome [8] was “inactive”. The AC50 [7] was 0.641 µM (active).

With `CSc1ccc(Oc2ccc(S(N)(=O)=O)cc2CN(C)C)cc1C` the outcome [3] was “inactive”, the AC50 [10] was 13.4 µM (active) and the AC50 [6] was 7.53 µM (active). The AC50 [7] was 13.5 µM (active) and the AC50 [14] was 2.79 µM (active).

With `CC(N)=O` the outcome [10] was “inactive”.

`S=c1[nH]c2ccccc2s1` was tested, and the AC50 [2] was 10.6 µM (active) and the AC50 [3] was 8.91 µM (active).

With `CC1(C)C(=O)NC(=O)N1CO` the outcome [14] was “inactive”.

In the case of `O=[Si]=O`, the outcome [3] is reported as “inactive”.

`CCc1cc(C2=C(C(=O)O)N(c3ccccc3C(F)(F)F)S(=O)(=O)c3ccccc32)cc2c1OCO2` was tested, and the AC50 [15] was 25 µM (active), the AC50 [9] was 3.48 µM (active) and the outcome [7] was “inactive”.

With `O=C1CCCCC1` the outcome [7] was “inactive”.

For `NC=O`, the outcome [9] was “inactive”.

In the case of `CCCCc1nc2cccnc2n1Cc1ccc(-c2ccccc2-c2nnn[nH]2)cc1`, the outcome [15] is reported as “inactive”, the AC50 [9] is reported as 10.9 µM (active) and the AC50 [7] is reported as 10 µM (active).

`CC(=O)O` was tested, and the outcome [10] was “inactive”.

`O=C(NS(=O)(=O)/C=C/c1cccs1)c1ccc(F)cc1Br` was tested, and the AC50 [15] was 14.5 µM (active).

With `CN(C)CCCN1c2ccccc2Sc2ccc(Cl)cc21` the outcome [12] was “inactive”, the AC50 [8] was 1.66 µM (active) and the AC50 [6] was 1.35 µM (active). The AC50 [7] was 10.1 µM (active).
